A selection: hits, their analogues and other compounds. The true share with any hit is near 0.9%.
PPARg SRC-2 ag – agonists of SRC-2 recruitment by human PPARgamma; AID 1032; actives 0.34% (n = 200,000); activation, % at 8 µM; PPARgamma LBD-SRC-2 recruitment, biochemical; in the data active = activation above about 22%;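 also: 0% = vehicle and 100% = reference agonist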
Target sequence (P37231 whole entry, looked up, the tested form may be a part): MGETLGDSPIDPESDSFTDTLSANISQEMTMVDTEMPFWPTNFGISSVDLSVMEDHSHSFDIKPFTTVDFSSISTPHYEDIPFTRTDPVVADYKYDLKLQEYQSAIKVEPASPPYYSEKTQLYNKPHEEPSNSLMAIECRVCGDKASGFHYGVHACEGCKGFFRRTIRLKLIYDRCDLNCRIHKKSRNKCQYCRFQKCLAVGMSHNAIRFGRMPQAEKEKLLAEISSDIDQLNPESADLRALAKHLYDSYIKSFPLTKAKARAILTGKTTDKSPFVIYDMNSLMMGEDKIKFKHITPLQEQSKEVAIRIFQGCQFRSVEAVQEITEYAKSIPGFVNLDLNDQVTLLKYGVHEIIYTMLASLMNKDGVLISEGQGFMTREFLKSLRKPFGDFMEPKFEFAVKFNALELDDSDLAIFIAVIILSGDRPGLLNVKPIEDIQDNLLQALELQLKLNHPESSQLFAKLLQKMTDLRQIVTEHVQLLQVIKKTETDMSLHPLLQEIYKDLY
SRC1 TRFRET art – counter-screen for PPARgamma SRC-1 recruitment agonists: TR-FRET artefact. TR-FRET detection artefact counter-screen, emission ratio; stronger effect = higher value. TR-FRET ratio at 8 µM. actives 0.34% (n = 99,000). AID 1051; in the data active = TR-FRET ratio above about 2300
SRC2 TRFRET art – TR-FRET artefact, counter-screen to PPARgamma/SRC-2 agonist assay; actives 0.4% (n = 200,000); TR-FRET ratio at 8 µM; AID 1049; stronger effect = higher value
PPARg SRC-1 ag – PPARgamma-driven SRC-1 recruitment agonism; AID 631; P37231; actives 0.41% (n = 200,000); activation, % at 8 µM; PPARgamma-SRC-1 coactivator recruitment biochemical assay; in the data active = activation above about 19%;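 also: 0% = DMSO and 100% = reference agonist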
PPARg SRC-3 ag – agonists of human PPARgamma SRC-3 coactivator recruitment; activation, % at 8 µM; P37231; biochemical PPARgamma/SRC-3 coactivator recruitment assay; actives 0.26% (n = 200,000); in the data active = activation above about 23%;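 also: 0% = DMSO and 100% = reference agonist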
SRC3 TRFRET art – flags TR-FRET format artefacts in PPARgamma SRC-3 recruitment agonist screen; TR-FRET artefact counter-screen, PPARgamma/SRC-3 format; stronger effect = higher value; TR-FRET ratio at 8 µM; actives 0.39% (n = 99,000); AID 1048
* marks the source's active call; other numbers are inactive results; · = no result shown. Rule as the data show it, unless noted: active = TR-FRET ratio above about 2000; inactive = the rest.

SMILES | PPARg SRC-2 ag | SRC1 TRFRET art | SRC2 TRFRET art | PPARg SRC-1 ag | PPARg SRC-3 ag | SRC3 TRFRET art
CCOc1ccccc1OCCCNCc1ccco1 | 4.2 | 1490 | 1279 | -6.7 | 4.8 | 1528
CC1(C)Cc2c(C#N)c(SCC(=O)c3ccccc3)nc(N3CCOCC3)c2CO1 | 59.5* | · | 3056* | 2.2 | -8.8 | ·
O=C(CSc1nnc(-c2ccco2)o1)N1c2ccccc2CCc2ccccc21 | 11.8 | · | 1744 | 1.0 | 6.2 | ·
CN(CP(=O)(O)CN(C)S(C)(=O)=O)S(C)(=O)=O | 1.3 | · | 1670 | 20.6* | 3.8 | ·
Cc1n[nH]c(C)c1S(=O)(=O)N(CC(=O)Nc1ccc2c(c1)OCCO2)c1ccc(C(C)C)cc1 | 23.8* | · | 1632 | 7.0 | 0.4 | ·
Cc1ccc(NC(=S)NC2CCCCC2)cc1S(=O)(=O)N(C)C | 0.2 | 1886 | 1527 | -2.3 | 0.4 | 1450
CN(Cc1ccccc1)c1nc2c(c(=O)[nH]c(=O)n2C)n1CCOc1ccccc1 | -7.9 | · | 1556 | 3.0 | -9.4 | ·
CCCCOc1ccc(NC2=NC3(CCCC3)N=C(N)N2)cc1 | 40.7* | · | 2220* | 7.0 | 1.5 | ·
CCc1cccc(C)c1NC(=S)NCc1ccc2c(c1)cc(C)n2C | 4.9 | 2006 | 1854 | -0.3 | 5.8 | 2094*
O=C(CCNC(=O)c1ccc([N+](=O)[O-])cc1)Nc1ccc(N2CCOCC2)cc1N1CCOCC1 | 5.0 | 2042 | 1732 | 4.2 | -2.7 | 1672
Cc1cccc(N2CCN(C(=O)c3cc(C)oc3C)CC2C)c1 (configuration not stated) | -0.1 | 2332* | 1709 | 13.5 | 1.3 | 1532
Cc1cc(SCC(=O)c2cc3ccccc3o2)nc2ccccc12 | 4.3 | · | 2575* | 2.7 | 1.9 | ·
CCN(CC)c1ccc(C=Nc2cc(C)ccc2C)c(O)c1 | 8.4 | 2287 | 1541 | 20.9* | 2.9 | 1646
COC(=O)C(C)Oc1ccc(=O)[nH]n1 (configuration not stated) | 3.0 | · | 1434 | 4.3 | -11.2 | ·
CCn1c(C)cc(/C=C2\NC(=O)N(CC(=O)Nc3ccc(F)cc3)C2=O)c1C | 13.1 | 2342* | 1533 | 10.0 | 5.0 | 1608
COC(=O)c1sc(N2C(=O)c3oc4ccccc4c(=O)c3C2c2cccs2)nc1C (configuration not stated) | -1.8 | · | 1363 | -5.8 | -2.2 | ·
CCOC(=O)CSc1c(-c2ccc(Cl)cc2)[nH]c2ccccc12 | 14.7 | 2190 | 1904 | 13.6 | 12.2 | 2441*
Cc1cc(C)nc(-n2nc(C)c3c(=O)[nH]c(C(F)(F)F)nc32)n1 | 2.1 | · | 1626 | 5.4 | -1.7 | ·
Cc1sc2nc3c(SC(C)C(=O)O)cc(C(=O)c4ccccc4O)cn3c(=O)c2c1C (configuration not stated) | -9.1 | 1751 | 1417 | 4.0 | 32.6* | 1694
O=C(CNS(=O)(=O)c1cccs1)N1CCc2ccccc2C1 | 7.5 | · | 1453 | -0.6 | -6.0 | ·
COc1ccc(-c2csc(N(CCCN(C)C)C(=O)c3cccs3)n2)cc1 | 2.0 | 1918 | 1458 | 1.6 | -0.3 | 1557
CC(C)c1ccccc1-n1c(SCC(=O)c2ccc3c(c2)NC(=O)CO3)nc2ccccc2c1=O | -1.0 | 2916* | 2160* | 0.0 | 10.9 | 2760*
COc1ccccc1NC(=O)CSc1nc2nc(C)cc(C)c2c(=O)[nH]1 | 22.3* | · | 1689 | 9.2 | -0.2 | ·
CC1CCN(C(=O)c2ccc(NC(=O)C3CCCO3)cc2)CC1 (configuration not stated) | 1.8 | 1635 | 1486 | -3.2 | -4.6 | 1644
CCOC(=O)c1sc(=NC(=O)CCSc2ccccc2)n(C)c1C | -3.8 | 2065 | 1413 | 5.7 | 5.7 | 2393*
SMILES | PPARg SRC-2 ag | SRC1 TRFRET art | SRC2 TRFRET art | PPARg SRC-1 ag | PPARg SRC-3 ag | SRC3 TRFRET art
COc1ccc(N2C(=O)CN(Cc3ccc(OC)c(OC)c3)C2=S)cc1 | -8.0 | 1839 | 1365 | -2.9 | -3.1 | 1586
CCOc1ccc(N=C2NN=C(c3cc(C)n(CC4CCCO4)c3C)CS2)cc1 (configuration not stated) | 2.5 | 1953 | 1711 | 21.8* | 1.6 | 1828
Cn1ccnc1C1CCCCN1Cc1nc(-c2ccc3c(c2)OCO3)no1 (configuration not stated) | -7.1 | 3563* | 1447 | 38.5* | -3.3 | 1488
Cn1nc(-c2ccccc2)c(C(=O)Nc2ccc(C(F)(F)F)cc2)c1Cl | 1.4 | · | 1625 | 5.0 | 32.2* | ·
CN(C)N=C1c2cc(S(=O)(=O)N3CCOCC3)ccc2-c2ccc(S(=O)(=O)N3CCOCC3)cc21 | 0.3 | 1845 | 1605 | -1.4 | 0.2 | 1466
COc1ccc(C2CC(c3cccs3)=NN2C(=O)COC(=O)c2cncc(Br)c2)cc1OC (configuration not stated) | 1.6 | 2246 | 1406 | 11.2 | 3.2 | 2284*
COc1cccc(NC(=S)NCc2ccc3c(c2)cc(C)n3C)c1 | -1.1 | 2579* | 1922 | 2.6 | -0.3 | 2011
CC(NC(=O)CCc1ccccc1)c1cc2c(cc1Cl)OCCO2 (configuration not stated) | -13.7 | 1376 | 1373 | 0.9 | -2.1 | 1353
COc1c(Cl)cc(Cl)cc1C(=O)n1nc(C)cc1C | -0.8 | · | 1716 | 2.9 | 7.5 | ·
Cc1ccc(N=c2ssnc2Cl)cc1 | 1.6 | · | 1546 | -0.2 | 7.9 | ·
Cc1ccnc(NC(=O)c2ccc(COc3ccc(Cl)cc3)o2)c1 | -3.9 | · | 1534 | -3.3 | -3.5 | ·
O=C(CSc1ncnc2c1oc1ccccc12)N1CCN(c2ccccc2)CC1 | 14.9 | · | 1527 | 87.1* | 25.4 | ·
COc1ccc(N2CC(NC(=O)Nc3ccccc3)CC2=O)cc1 (configuration not stated) | 7.9 | 1759 | 1485 | 0.5 | 10.9 | 1550
CN1/C(=C\C(=O)Nc2ccc(Cl)cc2)C(C)(C)c2ccccc21 | 4.3 | 1653 | 1427 | 0.3 | -4.9 | 1551
CSc1cc(-c2ccc(Cl)cc2)n(Cc2ccccc2)c(=O)c1C#N | 5.5 | · | 1632 | 5.7 | 42.9* | ·
N#Cc1c(-c2cccnc2)c2c([nH]c1=S)CCCC2 | 9.8 | · | 1637 | 8.7 | 8.1 | ·
O=C(O)CC/C(=N\NC(=O)c1ccccc1Br)c1ccccc1 | 7.4 | 1795 | 1678 | 4.7 | 1.5 | 1634
O=C(CSc1nnc2c3ccccc3c3ccccc3c2n1)Nc1ccccc1 | 6.1 | · | 1585 | 64.0* | 12.7 | ·
Cc1cc(NC(=O)c2cc(-c3cccs3)nc3ccccc23)no1 | 15.8 | · | 1659 | 5.4 | 8.4 | ·
Cc1ccccc1OCC(=O)Nc1sc(C(=O)Nc2cccc(C)c2C)c(C)c1C#N | 5.0 | · | 1740 | 23.7* | 5.2 | ·
CCn1c(=O)c2c(nc3n2CCN3c2ccccc2)n(C)c1=O | 6.4 | 1845 | 1717 | 7.2 | 2.5 | 1694
O=S(=O)(NCCc1ccncc1)c1cc(Br)ccc1F | 9.2 | · | 1574 | -1.6 | 8.8 | ·
CC(=O)N1N=C(c2cccs2)CC1c1ccc(C)o1 (configuration not stated) | 4.4 | 2339* | 1750 | 11.2 | 0.5 | 1805
CN(C)S(=O)(=O)c1ccc(NC(=O)c2cc(-c3cccs3)nc3ccccc23)cc1 | 1.7 | 3250* | 2669* | 4.4 | 14.6 | 3343*
CSc1nc2ccc3nc(NC(=O)c4cccs4)sc3c2s1 | -5.0 | · | 1442 | 40.6* | -2.4 | ·

Compound activity: PubChem, The Scripps Research Institute Molecular Screening Center
